TDP1 block = TDP1 (human) enzyme inhibition; Q9NUW8; 350,000 compounds, 0.28% hits; Potency, µM (doses to about 130 µM), for the others: at the top dose activity change, negative = inhibition, hits mostly inhibitors; recombinant TDP1, AlphaScreen DNA substrate cleavage; also: potency is read from the fitted curve at half-maximal effect; nearly all actives have a fitted effect of over 40% in size
Target sequence (Q9NUW8 whole entry, looked up): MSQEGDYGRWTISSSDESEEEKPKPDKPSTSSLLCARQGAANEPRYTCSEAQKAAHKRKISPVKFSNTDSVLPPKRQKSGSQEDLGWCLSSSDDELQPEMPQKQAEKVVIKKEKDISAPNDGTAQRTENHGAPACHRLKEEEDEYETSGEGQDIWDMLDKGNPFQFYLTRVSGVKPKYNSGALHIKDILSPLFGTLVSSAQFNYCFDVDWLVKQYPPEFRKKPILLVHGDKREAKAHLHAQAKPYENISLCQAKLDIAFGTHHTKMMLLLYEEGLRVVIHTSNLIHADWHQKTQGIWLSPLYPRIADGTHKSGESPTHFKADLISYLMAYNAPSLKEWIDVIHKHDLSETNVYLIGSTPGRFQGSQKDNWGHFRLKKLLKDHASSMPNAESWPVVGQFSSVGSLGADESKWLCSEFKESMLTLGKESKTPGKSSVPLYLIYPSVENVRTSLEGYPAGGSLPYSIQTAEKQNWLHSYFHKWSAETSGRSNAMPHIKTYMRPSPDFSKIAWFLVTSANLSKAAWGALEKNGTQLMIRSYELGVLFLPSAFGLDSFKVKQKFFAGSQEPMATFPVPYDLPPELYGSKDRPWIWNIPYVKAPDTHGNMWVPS
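Recombinant human Tdp1 (E. coli-expressed, 1 nM final) preincubated with compounds 15 min at room temperature, then 5'-biotin/3'-phosphotyrosine-FITC DNA substrate (15 nM final) added for 5 min. AlphaScreen beads (10 ug/ml final) added 10 min; cleavage lowers signal.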
ELG1 repair inh = inhibitors of ELG1-dependent DNA repair in HEK293T cells; HEK293T ELG1-luciferase reporter, luminescence, 16 h; DNA damage induced by 5-fluorouridine; Potency, µM (titrated, usually from 46.1 µM), inactives show at the top dose activity change, negative = inhibition, actives largely listed as inhibitors; 330,000 compounds, 2.3% hits; AID 504467; also: potency is read from the fitted curve at half-maximal effect; nearly all actives have a fitted effect of over 55% in size
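Cells (2,000 per well) received 5-fluorouridine plus test compound or DMSO and were incubated 16 hr at 37 °C, 5% CO2. Luciferase activity was read by luminescence 30 min after ONE-Glo addition; signal suppression marked inhibition of damage-induced ELG1 function.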
Giardia killer = kills Giardia lamblia | activity change, % at 7.66 µM, hits read low | 340,000 compounds, 0.15% hits | Giardia lamblia trophozoite viability | AID 540267; in the data active = activity change below about -80%; inconclusive = between about -30% and that limit;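 also: parasites exposed to compound for two days anaerobically before the ATP read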
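Luminescence from cellular ATP indicates surviving trophozoites (100 cells/well) following 48 hrs anaerobic compound treatment at 37 deg C; signal develops 15-30 min at room temperature.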
IL-1B inflam inh = blocks inflammasome-driven IL-1 beta release. THP-1 LPS/ATP IL-1B secretion, AlphaLISA, 16 h; hits give low values. activity change, % at 57.5 µM. 360,000 compounds, 4.7% hits; in the data active = activity change below about -50%; inconclusive = mostly about -30% to -49%
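THP-1 cells pretreated 1 hr with compounds (up to 57.5 uM final), then stimulated with LPS (250 ng/mL final) plus ATP (1.25 mM final); secreted IL-1B measured by AlphaLISA after 16 hr, decreased signal indicating inhibition.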
TDP1 cell CPT = DT40-hTDP1 cell growth loss with CPT. chicken DT40 Tdp1-/-;hTDP1 cells + 20 nM CPT, ATP luminescence, 48 h. Potency, µM (top dose mostly 46.2 µM), for inactives: at the top dose activity change, negative = growth inhibition, actives largely listed as inhibitors. 420,000 compounds, 12% hits; also: potency is read from the fitted curve at half-maximal effect; nearly all actives have a fitted effect of over 55% in size
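Cell growth measured by CellTiter-Glo luminescence after a minimum 48 h, 37 C compound exposure with 20 nM CPT in Tdp1-knockout DT40 cells stably expressing hTDP1, seeded 400/well; qHTS titration format.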
DT40 TDP1 no CPT = qHTS for Inhibitors of human tyrosyl-DNA phosphodiesterase 1 (TDP1): qHTS in cells in absence of CPT | DT40 Tdp1-/- hTDP1 cells, no CPT, ATP luminescence, 48 h | Potency, µM (top dose mostly 46.2 µM), for the others: at the highest dose activity change, negative = growth inhibition, hits mostly inhibitors | 420,000 compounds, 15% hits | AID 686978, 2013; also: potency is read from the fitted curve at half-maximal effect; nearly all actives have a fitted effect of over 55% in size
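DT40 Tdp1-/-;hTDP1 cells, no CPT (DMSO vehicle only), 400 cells/well; compounds pin-transferred; ≥48 hr, 37 °C; CellTiter-Glo 30 min RT dark, luminescence read.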
* hit, by the source's call; ? = inconclusive; nt = no result shown; [ ] = dose if it differs, or a comment. A selection: hits, their analogues and other compounds. The true share with any hit is near 19%. Unless noted, calls follow the shape of the dose curve; as a rule, active = well fitted curve in the direction sought with a large enough effect; inconclusive = small, poorly fitted or top-dose-only effect, or another doubt; inactive = no such curve, though single readings can be large; an effect the other way counts as inactive or inconclusive. % is scaled to controls: 0 for no effect and ±100 for the full control effect.

SMILES	TDP1 block	ELG1 repair inh	Giardia killer	IL-1B inflam inh	TDP1 cell CPT	DT40 TDP1 no CPT
CCCN(C(=O)c1cc2c(Cl)nc3ccccc3c2s1)c1cccc(C)c1	2%	nt	nt	nt	21µM*	26µM*
Cn1nc(C2CC2)cc1NC(=O)C1(C)CCN1C(=O)c1ccccc1CCc1ccccc1 (stereo unspecified)	nt	nt	nt	-9	29µM*	16µM*
O=C(CC(CC(=O)c1ccccc1)C(=O)O)c1ccccc1	-1%	10%	27	5	-6%	-13%
O=C(NCCc1ccc(Cl)cc1)c1cc(S(=O)(=O)N2CCCC2)ccc1F	nt	nt	nt	-5	26µM*	16µM*
CCc1nc2ccc(C(=O)NCCC(C)C)cn2c1N(C)Cc1nccs1	nt	nt	nt	-21	?	?
Cc1ccc(-c2nn(-c3ccccc3)cc2/C=N/NS(=O)(=O)c2ccccc2)cc1	5%	?	-13	-21	29µM*	?
CC(=O)[C@@H]1[C@@H](C(=O)c2ccccc2)[C@]2(C(=O)Nc3ccccc32)[C@H]2C=Cc3cc(F)ccc3N12	0%	0%	13	0	23µM*	18µM*
COc1cccc(CNC(=O)c2cc3cccc4c3n2CC(C)S4)c1OC (stereo unspecified)	6%	nt	nt	nt	?	?
Cc1ccc(NC(=S)N2CCN(S(=O)(=O)c3ccccc3)CC2)cc1C	2%	-12%	16	7	-12%	-2%
O=C(NC1CCCC1)C1C(c2ccc(C(F)(F)F)cc2)=Nc2ccccc2N1C(=O)c1ccccc1 (stereo unspecified)	nt	nt	nt	43	?	?
Nc1c(N=Nc2ccc(-c3ccc(N=Nc4cc(S(=O)(=O)O)c5ccccc5c4N)cc3)cc2)cc(S(=O)(=O)O)c2ccccc12	20%	nt	nt	nt	?	?
COc1ccc(NC(=O)Cn2ncc3c4ccccc4n(Cc4ccccc4)c3c2=O)cc1OC	0%	nt	nt	nt	-5%	-14%
Cc1ccc(CN2CCCn3nc(C(=O)NCCN(C)C)cc3C2=O)cc1	1%	nt	nt	nt	-3%	0%
O=c1c2c([nH]c3ccccc13)CCC2	nt	0%	8	18	-7%	-9%
O=c1c2ccccc2nc(N/N=C/c2ccc(O)cc2)n1O	-9%	?	6	12	?	-22%
COc1ccc(O)c(C(=O)CC(=O)c2ccccc2)c1	-6%	?	nt	nt	nt	nt
CC(C)COC(=O)c1ccc2c(c1O)C(=O)c1ccccc1C2=O	3%	?	-14	-12	?	23µM*
CCOC(=O)C1(CCOc2ccccc2)CCN(Cc2cnc(C)s2)CC1	nt	-12%	1	-8	?	21µM*
Cc1ccc(C(=O)Nc2ccc(Nc3ccccc3)cc2)cc1C	nt	nt	3	-69*	21µM*	21µM*
CCc1ccc(C2Sc3ccccc3NC3=C2C(=O)c2ccccc23)cc1 (stereo unspecified)	12%	nt	nt	nt	16µM*	?
COc1ccc(CNC(=O)CCCn2ccc3cc(S(=O)(=O)N4CCCC4)ccc32)cc1	1%	?	-5	37	18µM*	12µM*
O=C(Nc1ccc(F)c(Cl)c1)c1cc(C2CCCCN2C(=O)c2ccccc2)on1 (stereo unspecified)	nt	nt	nt	-12	8.2µM*	6.5µM*
O=C(Nc1ccccc1Cl)c1ccccc1Oc1ccc(C(F)(F)F)cc1[N+](=O)[O-]	11%	-3%	-1	15	23µM*	18µM*
CN(C)S(=O)(=O)c1ccc(Cl)c(NC(=O)CN2C(=O)NC3(CCc4ccccc43)C2=O)c1 (stereo unspecified)	0%[56.1 µM]	-10%	-3	0	-17%	-22%
Clc1ccc(Nc2ncnc3ccc(Br)cc23)cc1	-5%	?	7	-9	10µM*	15µM*
SMILES	TDP1 block	ELG1 repair inh	Giardia killer	IL-1B inflam inh	TDP1 cell CPT	DT40 TDP1 no CPT
COc1ccc(CNC(=O)COC(=O)C(CCSC)NC(=O)c2ccco2)cc1OC (stereo unspecified)	-1%[56.1 µM]	0%	5	3	-11%	-15%
COc1ccc(C(C(=O)NC(C)(C)C)n2c(-c3ccc(=O)[nH]c3)nc3ccccc32)cc1 (stereo unspecified)	nt	nt	nt	-6	9.2µM*	8.2µM*
CO[C@@H]1COC(=O)[C@H](C)NC(=O)[C@@H](C)COC(=O)CCC[C@H]1C	6%[21 µM]	nt	nt	nt	nt	nt
CC(C)[C@H](NC(=O)[C@H](CCCCN)NC(=O)[C@@H](NC(=O)[C@@H]1CCCN1C(=O)[C@H](CCCN=C(N)N)NC(=O)[C@H](CCCN=C(N)N)NC(=O)[C@H](CCCCN)NC(=O)[C@H](CCCCN)NC(=O)CNC(=O)[C@@H](NC(=O)[C@@H]1CCCN1C(=O)[C@@H](N)CCCCN)C(C)C)C(C)C)C(=O)N[C@@H](Cc1ccc(O)cc1)C(=O)N1CCC[C@H]1C(=O)O	6%	nt	nt	nt	nt	nt
COc1cc2nc(N3CCCCC3)nc(NC(C)C)c2cc1OC	nt	nt	nt	nt	5µM*	?
COc1ccc(C(=O)Cc2nnc(C)s2)cc1	5%	?	5	27	1%	4%
O=C(NNc1nc(=O)c2cccnc2s1)c1ccccc1O	9%	15µM*	12	118	0.0052µM*	0.016µM*
COc1ccc(C2(N3CCN(c4cccc(C)c4C)CC3)C(=O)c3ccccc3C2=O)cc1	-2%	nt	nt	nt	-1%	-3%
CC(C)(C)CC(C)(C)NCC(O)COc1ccc2c(c1)CCC2 (stereo unspecified)	nt	nt	-13	-75*	?	23µM*
Cc1cc(C(=O)COC(=O)Cc2n[nH]c(=O)c3ccccc23)c(C)n1-c1ccc2c(c1)OCO2	5%	13µM*	-2	27	18µM*	21µM*
Cc1cc(Br)cn2c(Cc3ccccc3)c(-c3ccc(C#N)cc3)nc12	nt	nt	nt	-3	18µM*	?
CC1c2cc3c(cc2CCN1C(=O)c1ccc(C(F)(F)F)cc1)OCCCO3 (stereo unspecified)	4%	-11%	2	-3	?	?
CCSc1ccc2nnc(-c3cccc(F)c3)n2n1	3%	21µM*	-8	-18	-25%	?
Cc1ccc(-n2c(SCC(N)=O)nc3c(c2=O)C2(CCCC2)Cc2ccccc2-3)cc1	3%	-20%	-8	-63*	-25%	?
CCc1ccc(NC(=O)C2CCCN(S(=O)(=O)c3ccc4c(c3)CC(C)N4C(C)=O)C2)cc1 (stereo unspecified)	nt	?	0	-5	16µM*	26µM*
CCCCC1Cc2[nH][nH]c(=O)c2C(c2ccc(F)cc2)O1 (stereo unspecified)	nt	nt	nt	-2	?	?
CC(=O)c1cc(-c2ccccc2)n(CC(=O)NCc2ccccc2C)c1C	-2%	nt	nt	nt	?	-6%
Cc1ccc(C(C)C)c(OCC(=O)Nc2sc3c(c2C#N)CC(C)(C)NC3(C)C)c1	5%	-22%	13	-12	?	21µM*

Compound activity (PubChem)
